12-LOX inh – inhibitors of human 12S-lipoxygenase ALOX12; P18054; AID 1671190; Potency, µM (titrated, usually from 108 µM), most hits filed as inhibitors; 580,000 tested, 1.1% active; purified 12hLO, xylenol orange hydroperoxide absorbance
Target sequence (P18054 whole entry, looked up): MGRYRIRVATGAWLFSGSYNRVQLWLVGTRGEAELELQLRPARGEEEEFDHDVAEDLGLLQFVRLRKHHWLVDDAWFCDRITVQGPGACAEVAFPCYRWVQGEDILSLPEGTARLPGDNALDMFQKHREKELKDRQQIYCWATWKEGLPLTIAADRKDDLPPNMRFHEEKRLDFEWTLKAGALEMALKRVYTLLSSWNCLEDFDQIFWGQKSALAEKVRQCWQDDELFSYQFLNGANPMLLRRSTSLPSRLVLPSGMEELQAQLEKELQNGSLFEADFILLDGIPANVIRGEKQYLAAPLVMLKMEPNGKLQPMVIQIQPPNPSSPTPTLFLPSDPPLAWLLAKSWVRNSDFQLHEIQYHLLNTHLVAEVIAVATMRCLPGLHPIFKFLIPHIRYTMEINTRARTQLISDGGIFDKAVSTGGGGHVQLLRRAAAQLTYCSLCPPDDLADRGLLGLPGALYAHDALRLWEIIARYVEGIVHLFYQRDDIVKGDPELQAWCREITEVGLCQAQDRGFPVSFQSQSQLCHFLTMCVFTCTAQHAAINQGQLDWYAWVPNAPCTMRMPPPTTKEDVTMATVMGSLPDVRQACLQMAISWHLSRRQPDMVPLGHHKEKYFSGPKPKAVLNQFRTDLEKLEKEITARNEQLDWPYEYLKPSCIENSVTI
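Hydroperoxide product was detected by ferrous iron/xylenol orange as the 573 to 405 nm absorbance ratio. Arachidonic acid at 40 uM (final) was turned over for 30 min at room temperature by 150 nM human 12hLO, pH 7.0 Hepes buffer, after 15 min compound preincubation.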
HT1080 IDH1KD tx – kills HT-1080 cells with IDH1 knockdown; HT-1080 IDH1 knockdown viability, ATP luminescence, 48 h; Potency, µM (titrated, usually from 46.1 µM), usual class: cytotoxic; 360,000 tested, 2% active; AID 686971
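Knockdown cells (IDH1KD HT-1080) received compounds 2 h after plating at 750 cells/well and were kept 48 h at 37 °C in 5% FBS RPMI. A CellTiter-Glo luminescence read gave % activity for curve fitting.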
IL1B secr inh – inflammasome signaling inhibition, IL-1 beta readout; THP-1 LPS/ATP IL-1B secretion, AlphaLISA, 16 h; hits give low values; activity change, % at 57.5 µM; 360,000 tested, 4.7% active; in the data active = activity change below about -50%; inconclusive = mostly about -30% to -49%
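THP-1 cells pretreated 1 hr with compounds (up to 57.5 uM final), then stimulated with LPS (250 ng/mL final) plus ATP (1.25 mM final); secreted IL-1B measured by AlphaLISA after 16 hr, decreased signal indicating inhibition.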
TDP1 cell noCPT – qHTS for Inhibitors of human tyrosyl-DNA phosphodiesterase 1 (TDP1): qHTS in cells in absence of CPT; DT40 Tdp1-/- hTDP1 cells, no CPT, ATP luminescence, 48 h; Potency, µM (highest dose often 46.2 µM), actives largely listed as inhibitors; 420,000 tested, 15% active; also: nearly all actives have a fitted effect of over 55% in size
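Chicken DT40 Tdp1-/- cells stably complemented with human TDP1 were seeded at 400 cells/well with DMSO in place of 20 nM camptothecin. After compound pinning, cells grew at least 48 hr at 37 °C; viability read by CellTiter-Glo luminescence.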
TDP1 cell CPT – growth inhibition of DT40 Tdp1-/-;hTDP1 cells with camptothecin (screen for TDP1 inhibitors) | AID 686979 | Potency, µM (titrated, usually from 46.2 µM), hits mostly inhibitors | chicken DT40 Tdp1-/-;hTDP1 cells + 20 nM CPT, ATP luminescence, 48 h | 420,000 tested, 12% active; also: nearly all actives have a fitted effect of over 55% in size
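Chicken DT40 Tdp1-/- cells complemented with human TDP1, 400 cells/well, exposed to compounds plus 20 nM camptothecin for at least 48 h at 37 C; viability read as ATP content by CellTiter-Glo luminescence.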
HT1080NT lethal – kills 2HG-producing HT-1080-NT fibrosarcoma cells; HT-1080-NT fibrosarcoma viability, CellTiter-Glo ATP luminescence, 48 h; Potency, µM (titrated, usually from 46.1 µM), usual class: cytotoxic; 360,000 tested, 1.6% active;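 also: NT is the 2HG producing partner of a matched IDH1 knockdown line; nearly all actives have a fitted effect of over 55% in size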
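Toxicity toward the 2HG-producing NT line was scored as %Activity, normalised to DMSO and no-cell wells, from CellTiter-Glo luminescence after 48 hours' treatment.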
Numbers stand for hits; i = inactive; ? = inconclusive; nt = no result given; [ ] = remark or other dose. Shown is part of a subset that was picked to be rich in hits. Unless noted, calls follow the shape of the dose curve; as a rule, active = well fitted curve in the direction sought with a large enough effect; inconclusive = small, poorly fitted or top-dose-only effect, or another doubt; inactive = no such curve, though single readings can be large; an effect the other way counts as inactive or inconclusive.

SMILES	12-LOX inh	HT1080 IDH1KD tx	IL1B secr inh	TDP1 cell noCPT	TDP1 cell CPT	HT1080NT lethal
CN(C)CCCN1c2ccc([N+](=O)[O-])cc2CCc2cc([N+](=O)[O-])ccc21	31.6µM	nt	nt	nt	nt	nt
COc1ccc(N(Cc2ccccc2)C(=O)c2nc(S(C)(=O)=O)ncc2Cl)cc1	i	nt	nt	0.46µM	0.73µM	nt
COc1ccccc1CNC(=O)CCC1N=C2c3ccccc3N=C(SCC(=O)NCCc3ccc(OC)c(OC)c3)N2C1=O (configuration not stated)	i	nt	nt	?	18.4µM	nt
CCCCCCCCNC1=CC(=O)CC(C)(C)C1	i	i	i	16.4µM	?	i
Cc1ccc2c(c1)COc1c3ccc(C(=O)O)cc3nn1-2	i	i	i	i	i	i
COc1ccc2oc(=O)c(C(=O)NCc3ccc(C)cc3)cc2c1	?	i	i	?	i	?
CN1CCN(CCCN(Cc2cccs2)C(=S)Nc2ccc(Cl)cc2)CC1	i	i	-65.0	?	?	i
COc1ccc(NC(=O)C(c2ccccc2)n2c(=O)c(-c3ccco3)nc3ccccc32)cc1 (configuration not stated)	i	i	i	9.2µM	10.3µM	i
CC(=O)Nc1ccc(S(=O)(=O)N2CCN(c3ccc([N+](=O)[O-])cc3)CC2)cc1	i	i	i	21µM	23µM	i
COc1ccc(CCNC(=O)CS(=O)Cc2nc(-c3ccc(Cl)cc3)oc2C)cc1OC (configuration not stated)	i	nt	nt	nt	nt	nt
CCOC(=O)c1cc(-c2ccccc2)sc1NC(=O)COC(=O)c1ccc(Cl)c(S(N)(=O)=O)c1	nt	i	i	?	i	i
C=CCOn1c(=O)c(-c2cc3ccccc3o2)[n+]([O-])c2ccccc21	i	i	i	18µM	i	i
CCc1nc(Nc2ccc3c(c2)OCO3)c2oc3ccccc3c2n1	i	i	?	12µM	21µM	i
Cc1nc2cc(-c3cccc(F)c3)nn2c(C)c1CCC(=O)N1CCN(c2ccccn2)CC1	i	i	i	i	i	i
COc1ccc(C2CC(c3ccc4ccccc4c3OC(C)=O)=NN2C(=O)/C=C/c2ccccc2)cc1 (configuration not stated)	?	i	i	?	?	i
Cc1cccc(OCC(=O)c2ccc3c(c2)N(CC(=O)Nc2ccccc2)C(=O)CO3)c1	i	nt	nt	nt	nt	nt
CCc1ccc(CNC(=O)C(CC)n2nc(C)c3c(C)n(-c4ccccc4)nc3c2=O)cc1 (configuration not stated)	i	nt	nt	16µM	23µM	nt
Cc1ccc(CC(=O)Nc2c(C(=O)N3CCN(c4ccccc4)CC3)oc3ccccc23)cc1	i	nt	nt	?	23µM	nt
Cc1noc(COc2ccc3c(C)cc(=O)oc3c2)n1	i	nt	nt	nt	nt	nt
O=c1c2ccccc2nc(/C=C/c2cccc([N+](=O)[O-])c2)n1CCO	i	i	?	?	i	i
COc1ccccc1C(c1nnnn1C(C)(C)C)N1CCN(Cc2ccncc2)CC1 (configuration not stated)	?	i	i	i	i	i
CC(C)Oc1cc(Br)ccc1C(=O)O	i	nt	nt	nt	nt	nt
C[C@@H]1CCC[C@H](C)N1	i[22.9 µM]	nt	nt	i	i	nt
Cc1cc2cc(C=C(C#N)C#N)c(Cl)nc2cc1C	i	?	-100.5	7.31µM	7.31µM	i
CN(C)Cc1nc(SCC(=O)Nc2cccc(F)c2)c2ccccc2n1	i	nt	nt	nt	nt	nt
SMILES	12-LOX inh	HT1080 IDH1KD tx	IL1B secr inh	TDP1 cell noCPT	TDP1 cell CPT	HT1080NT lethal
Cc1c(Cl)cccc1NC(=O)c1cc2n(n1)CC(c1ccc(Cl)cc1)OC2 (configuration not stated)	i	nt	nt	nt	nt	nt
CCN(CC)S(=O)(=O)c1ccc2nc(NC(=O)c3cccnc3)sc2c1	i	nt	nt	?	21µM	nt
N#C/C(=C\c1ccco1)C(=O)NCc1ccccc1	nt	i	i	i	i	i
CCOc1ccc2oc(C(=O)O)c(C)c2c1	i	i	i	i	i	i
Cc1ccccc1C(=O)Nc1ccccc1N1CCOCC1	i	nt	nt	nt	nt	nt
CCOC(=O)c1cnc2c(C(F)(F)F)cccc2c1N1CCN(C)CC1	?	i	i	i	i	i
Cc1ccc2c(c1)CCCN2C(=O)c1cnc2c(cnn2C(C)C)c1	i	nt	nt	nt	nt	nt
COc1ccc(C(=O)N2CCC3(CC2)NC(=O)N(c2ccccc2Cl)N3)cc1F	1.26µM	nt	nt	nt	nt	nt
O=C(CCS(=O)(=O)c1nc(-c2cccs2)cc(C(F)(F)F)n1)Nc1ccc(Br)cc1	i	nt	nt	3.7µM	5.2µM	nt
COc1ccc(CNC(=O)COc2cc3c(c4oc(=O)cc(C)c24)CCC(C)(C)O3)c(OC)c1	i	nt	nt	nt	nt	nt
